Screening results from PubChem BioAssay.
S16 viability: S16 Schwann cell cytotoxicity; S16 Pmp22-F2sN Schwann cells viability, CellTiter-Glo, 24 h; Potency, µM (highest dose often 57.5 µM), inactives show at the top dose activity change, negative = cytotoxicity, hits mostly cytotoxic; 43,000 tested, 0.48% active; AID 1508642; also: potency is read from the fitted curve at half-maximal effect; % is scaled to controls: 0 for no effect and ±100 for the full control effect; nearly all actives have a fitted effect of over 65% in size
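Rat S16 Schwann reporter line, 24 h treatment with library compounds delivered at 23 nL per well. Cell viability by CellTiter-Glo luminescence.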
pS6 MEF inh: reduces mTORC1 signaling in Tsc2 and p53 null MEF cells. 44,000 tested, 0.78% active. Tsc2-/- p53-/- MEF, phospho-rpS6 immunofluorescence/PI, 24 h. Potency, µM (highest dose often 38.3 µM), inactives show top-dose activity change, negative = inhibition, most hits filed as inhibitors. AID 493208;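 also: potency is read from the fitted curve at half-maximal effect; plate controls were DMSO for no effect and rapamycin for full effect; nearly all actives have a fitted effect of over 50% in size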
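Readout is phospho-S6 Alexa 488 signal normalized to PI per well, reported as % active cells with thresholds set from rapamycin (7.5 nM) and DMSO controls. Cells: Tsc2-/-, p53-/- MEFs, 24 hrs compound at 37 C; PI cell number serves as viability.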
p53null 39C kill: p53 null cell cytotoxicity, nonpermissive temperature | Potency, µM (series often up to 46.1 µM), for the others: at the highest dose activity, negative = cell killing, hits mostly cytotoxic | H1299 p53-null (neo) cells, 39C, ATPlite viability, 24 h | AID 904 | 55,000 tested, 0.97% active;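 also: potency is read from the fitted curve at half-maximal effect; 0% = DMSO only and -100% = full killing by 100 µM tamoxifen; nearly all actives have a fitted effect of over 50% in size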
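Concentration-response (up to 46 uM) was run for 24 h at the nonpermissive 39C on H1299-p53A138V or H1299-neo cells. ATP content was measured with ATPlite luminescence. AC50 values were Hill-modeled after normalizing between DMSO and 100 uM tamoxifen killing.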
p53null 32C kill: kills p53 null cells at the permissive temperature | H1299-neo p53 null cells, ATP luminescence, 24 h, 32C | Potency, µM (titrated, usually from 46.1 µM), for inactives: at the top dose activity change, negative = cytotoxicity, most hits filed as cytotoxic | 55,000 tested, 0.62% active | AID 903;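 also: potency is read from the fitted curve at half-maximal effect; 0% = DMSO only and -100% = full killing by 100 µM tamoxifen; nearly all actives have a fitted effect of over 55% in size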
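Cytotoxicity: H1299-neo (no p53), 32C, 24 h treatment. Concentrations up to 46 uM. Readout cellular ATP, luminescence. Normalization to DMSO basal and tamoxifen 100 uM maximal kill.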
PMP22 txn: PMP22 gene transcription modulation; Potency, µM (top dose mostly 57.5 µM), for inactives: at the top dose activity change, negative = inhibition, hits mostly inhibitors; 43,000 tested, 2% active; S16 Pmp22-F2sN Schwann cells (luciferase reporters placed in the Pmp22 gene), FLuc/NLuc coincidence luminescence, 24 h; active = clear falling dose curves in both reporters; inconclusive = both reporters move, but less clearly or upward; inactive = either reporter flat; the % is the NLuc reporter signal; also: potency is read from the fitted curve at half-maximal effect; % is scaled to controls: 0 for no effect and ±100 for the full control effect
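S16 Schwann cells carrying FLuc/NLuc coincidence reporter in the Pmp22 3' UTR treated with compound 24 h at 37C; FLuc then NLuc luminescence read sequentially by dual-luciferase reagents.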
NLuc saturating: inhibits NanoLuc at saturating substrate, PMP22 counter-screen; shares compounds with PMP22 txn; Secreted NLuc enzyme (filtered S16 cell medium), Nano-Glo luminescence; Potency, µM (doses to about 57.5 µM), for the others: top-dose activity change, negative = inhibition, actives largely listed as inhibitors; 690 tested, 4% active; also: potency is read from the fitted curve at half-maximal effect; % is scaled to controls: 0 for no effect and ±100 for the full control effect
NLuc Km ctr: inhibits NanoLuc under Km conditions, PMP22 counter-screen. shares compounds with PMP22 txn. secreted NLuc enzyme, coelenterazine luminescence, Km conditions. Potency, µM (highest dose often 57.5 µM), inactives show at the top dose activity change, negative = inhibition, hits mostly inhibitors. 690 tested, 5% active. AID 1508639; also: potency is read from the fitted curve at half-maximal effect; % is scaled to controls: 0 for no effect and ±100 for the full control effect
FLuc ctr PMP22: firefly luciferase enzyme inhibition artifact for PMP22 screen; shares compounds with PMP22 txn; purified P. pyralis FLuc, luminescence, 10 min; Potency, µM (top dose mostly 57.5 µM), for inactives: at the top dose activity, negative = inhibition, usual class: inhibitors; 690 tested, under 10 active; AID 1508640; also: % of control where 0% means no effect
Target sequence (P08659 whole entry, looked up): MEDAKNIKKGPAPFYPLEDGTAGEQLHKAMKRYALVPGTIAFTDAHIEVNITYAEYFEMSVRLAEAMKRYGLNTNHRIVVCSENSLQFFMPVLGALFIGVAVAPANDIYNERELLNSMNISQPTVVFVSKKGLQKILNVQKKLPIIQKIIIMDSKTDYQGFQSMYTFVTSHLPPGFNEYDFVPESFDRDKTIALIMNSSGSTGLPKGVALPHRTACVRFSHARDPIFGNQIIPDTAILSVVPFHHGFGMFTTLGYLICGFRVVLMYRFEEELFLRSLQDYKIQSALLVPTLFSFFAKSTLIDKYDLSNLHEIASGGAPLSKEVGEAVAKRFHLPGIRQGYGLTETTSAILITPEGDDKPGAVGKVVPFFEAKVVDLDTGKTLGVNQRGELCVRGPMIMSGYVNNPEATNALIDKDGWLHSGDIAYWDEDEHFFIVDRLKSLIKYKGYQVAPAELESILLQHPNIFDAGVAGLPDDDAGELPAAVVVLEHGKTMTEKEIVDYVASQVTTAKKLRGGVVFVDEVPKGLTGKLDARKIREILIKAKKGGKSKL
S16 F2sN tox cnf: S16 Schwann cell cytotoxicity, confirmatory; shares compounds with PMP22 txn; Potency, µM (titrated, usually from 57.5 µM), inactives show at the top dose activity change, negative = viability loss, hits mostly cytotoxic; 690 tested, 7% active; S16 Schwann cells viability, CellTiter-Glo ATP luminescence, 24 h; also: potency is read from the fitted curve at half-maximal effect; % is scaled to controls: 0 for no effect and ±100 for the full control effect
PMP22 txn conf: PMP22 transcription modulation, confirmatory. AID 1508646. 690 tested, 22% active. Potency, µM (top dose mostly 57.5 µM), for the others: top-dose activity change, negative = inhibition, hits mostly inhibitors. S16 Schwann cells Pmp22-F2sN, dual luciferase, 24 h. shares compounds with PMP22 txn; active = clear falling dose curves in both reporters; inconclusive = both reporters move, but less clearly or upward; inactive = either reporter flat; the % is the FLuc reporter signal; also: potency is read from the fitted curve at half-maximal effect
PMP22 prot conf: rat PMP22 protein level modulation, confirmatory | shares compounds with PMP22 txn | S16 Schwann cells Pmp22-HiBiT, luminescence, 48 h | Potency, µM (titrated, usually from 27.9 µM), inactives show top-dose activity change, negative = inhibition, hits mostly inhibitors | 95 tested, under 10 active | AID 1508647
Target sequence (P25094 whole entry, looked up): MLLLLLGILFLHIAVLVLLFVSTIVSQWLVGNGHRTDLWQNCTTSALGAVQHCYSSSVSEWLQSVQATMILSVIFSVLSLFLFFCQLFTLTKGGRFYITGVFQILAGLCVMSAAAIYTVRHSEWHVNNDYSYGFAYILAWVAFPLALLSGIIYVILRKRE
* = called active by the depositor. Rows were chosen to be rich in hits. Some 3.2% of all compounds tested hit in one or more screens of this group. Unless noted, calls follow the shape of the dose curve; as a rule, active = well fitted curve in the direction sought with a large enough effect; inconclusive = small, poorly fitted or top-dose-only effect, or another doubt; inactive = no such curve, though single readings can be large; an effect the other way counts as inactive or inconclusive.

Screening COc1cccc(C(=O)CN2CCN(S(=O)(=O)c3ccc(Cl)cc3)CC2)c1 returned S16 viability 3%, pS6 MEF inh 5%, p53null 39C kill -19%, p53null 32C kill -6% and PMP22 txn 4%.
For Cc1c(C(=O)NCc2ccc(Cl)cc2)sc2nc3n(c(=O)c12)CCCCC3 the results were S16 viability -28%, pS6 MEF inh 6%, p53null 39C kill -8%, p53null 32C kill -3% and PMP22 txn -26%.
Screening O=C(Nc1nc2ccc(F)cc2s1)c1nc(S(=O)(=O)Cc2ccccc2F)ncc1Cl returned S16 viability inconclusive, pS6 MEF inh inconclusive, p53null 39C kill inconclusive, p53null 32C kill inconclusive, PMP22 txn 9.5µM*, NLuc saturating -20%, NLuc Km ctr inconclusive, FLuc ctr PMP22 2%, S16 F2sN tox cnf inconclusive and PMP22 txn conf 13µM*.
Screening Cc1ccc(CNC(=O)c2ccc(-c3nc(CS(=O)(=O)c4ccc(C)cc4)c(C)o3)cc2)cc1 returned S16 viability inconclusive, pS6 MEF inh 2%, p53null 39C kill 11%, p53null 32C kill 1%, PMP22 txn 13µM*, NLuc saturating -4%, NLuc Km ctr 1%, FLuc ctr PMP22 -3%, S16 F2sN tox cnf 2% and PMP22 txn conf -32%.
Screening CSc1nc2sc3c(c2c(=O)n1-c1ccc(C)cc1)CCCC3 returned S16 viability 20%, pS6 MEF inh -1%, p53null 39C kill -14%, p53null 32C kill -7%, PMP22 txn 14µM*, NLuc saturating 4.8µM*, NLuc Km ctr inconclusive, FLuc ctr PMP22 4%, S16 F2sN tox cnf 6% and PMP22 txn conf inconclusive.
For Cc1cccc(OCC(=O)Nc2ccc3nc(SCc4ccccc4)sc3c2)c1 the results were S16 viability 28%, pS6 MEF inh -4%, p53null 39C kill inconclusive, p53null 32C kill 1%, PMP22 txn 16µM*, NLuc saturating 3%, NLuc Km ctr 4%, FLuc ctr PMP22 1%, S16 F2sN tox cnf -1% and PMP22 txn conf inconclusive.
`CCCNC(=O)c1ccc2c(c1)N=C(CCC)c1ccccc1S2` gave S16 viability 3%, pS6 MEF inh inconclusive, p53null 39C kill inconclusive, p53null 32C kill -7%, PMP22 txn 11µM*, NLuc saturating inconclusive, NLuc Km ctr 9.7µM*, FLuc ctr PMP22 4%, S16 F2sN tox cnf -1% and PMP22 txn conf 4.1µM*.
For COCCNC(=O)c1ccc(-n2c(-c3ccccc3)cc3c2CCC(C)C3)cc1 (stereo unspecified) the results were S16 viability inconclusive, pS6 MEF inh 4%, p53null 39C kill 42%, p53null 32C kill 15%, PMP22 txn 10µM*, NLuc saturating -16%, NLuc Km ctr inconclusive, FLuc ctr PMP22 -4%, S16 F2sN tox cnf -5% and PMP22 txn conf -39%.
`Cc1ccccc1OCCCCn1c(-c2ccc(Cl)cc2)nc2ccccc2c1=O` gave pS6 MEF inh inconclusive, p53null 39C kill 1% and p53null 32C kill 0%.
For CCCCS(=O)(=O)c1nc(-c2ccc(Br)cc2)cc(-c2ccccc2)c1C#N the results were S16 viability inconclusive, pS6 MEF inh 5.2µM*, p53null 39C kill 28%, p53null 32C kill 20%, PMP22 txn 6.8µM*, NLuc saturating -12%, NLuc Km ctr 3%, FLuc ctr PMP22 4%, S16 F2sN tox cnf -12%, PMP22 txn conf 9.3µM* and PMP22 prot conf 98%.
Cc1[nH]c2ccccc2c1C1(O)C(=O)N(Cc2ccccc2)c2ccc(Br)cc21 (stereo unspecified) was read as S16 viability -9%, pS6 MEF inh inconclusive, p53null 39C kill inconclusive, p53null 32C kill 18%, PMP22 txn 16µM*, NLuc saturating -16%, NLuc Km ctr inconclusive, FLuc ctr PMP22 -1%, S16 F2sN tox cnf inconclusive and PMP22 txn conf inconclusive.
For CCOc1ccc(Nc2nc3c(S(=O)(=O)c4ccc(CC)cc4)nnn3c3ccc(Cl)cc23)cc1 the results were S16 viability 2%, pS6 MEF inh 1%, p53null 39C kill -2%, p53null 32C kill -4%, PMP22 txn 7.9µM*, NLuc saturating -15%, NLuc Km ctr 4%, FLuc ctr PMP22 -2%, S16 F2sN tox cnf -23% and PMP22 txn conf inconclusive.
Cc1cccc(CNC(=O)c2cnc3c(-c4cccc(C)c4)c(C)nn3c2C)c1 was read as S16 viability -2%, pS6 MEF inh -1%, p53null 39C kill 6%, p53null 32C kill -6% and PMP22 txn -3%.
Screening Cc1ccccc1S(=O)Cc1ccc(C(=O)NC2CCCCCC2)o1 (stereo unspecified) returned S16 viability 7%, pS6 MEF inh 2%, p53null 39C kill -1%, p53null 32C kill 5% and PMP22 txn -23%.
